{
  "source": "PubChem BioAssay (NCI)",
  "note": "The panel holds about 83,000 compounds, 20% with a hit somewhere; the sample as a whole holds those more often.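 96-well plates, one dose, 48 hours. Percent growth reported; active if below 10.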 The source made the active and inactive calls.",
  "data": [
    {"system": "MDA-MB-468 breast", "assay": "NCI-60 one-dose screen, 48 h (100 = growth as untreated, 0 = no growth, -100 = all killed)", "settings": "10 µM unless noted", "values": [
      {"compound": "C=CCOC(=O)C1=C(C)N(CC)C(=O)N(CC)C1c1c(Cl)n(C)c2ccccc12", "note": "(centres undefined)", "growth": "98.2% (inactive)"},
      {"compound": "O=C1OCC2=C1C(c1ccccc1)c1cc3c(cc1N2CCO)OCO3", "note": "(centres undefined)", "growth": "9.26% (active)"},
      {"compound": "C=C(Cl)C(=NC(C)(C)C)Nc1ccccc1C", "growth": "39.2% (inactive)"},
      {"compound": "C#Cc1cccc(NC(=O)Nc2ccccc2NC(=O)CCl)c1", "growth": "-45.2% [8.25 µM] (active)"}
    ]}
  ]
}
